LGR2 inh – blocks bursicon-induced cAMP signaling via Drosophila LGR2; AID 720647; HEK293 LGR2, CRE-luciferase, bursicon-stimulated, 4 h; 380,000 compounds, 0.35% hits; inhibition, % at 9.99 µM;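 active = drop in luminescence signal, shown as inhibition above about 50% in the replicate tests, limit read from the data, passing the limit was not always enough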;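 also: agonist challenge used bursicon conditioned medium at about half maximal strength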
CFTR F508del cor – CFTR F508del correction in bronchial cells; CFBE cells, YFP halide quenching; stimulated with forskolin plus potentiator P3; % fluorescence drop versus neutral controls; activity (quench increase), % at 7.58 µM; 350,000 compounds, 0.36% hits; AID 720511;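 active = mean added fluorescence quench of at least 8% versus neutral control, with both replicates also reaching 8%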;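 also: cells transiently co-express mutant CFTR-F508del with the halide-sensitive YFP; corrector assay measuring rescue of mutant channel to the surface after 24 h compound exposure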
PAX8 inh HTS – PAX8 transcriptional activity inhibition | RMG-I TPO-luciferase reporter, SteadyGlo, 24 h | 360,000 compounds, 1.2% hits | AID 652154 | inhibition, % at 12.6 µM;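 active = mean replicate inhibition at least 60% with every replicate also reaching 60%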;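 also: luciferase light reporting Pax8 driven TPO promoter activity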
EWS-Fli inh – blocks EWS/Fli oncoprotein-driven transcription. 350,000 compounds, 0.67% hits. inhibition, % at 12.6 µM. A673 NR0B1-luciferase reporter, viability-normalised;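 active = mean inhibition of at least 50% after viability correction, with every replicate also passing that limit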;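 also: firefly luciferase signal divided by Alamar Blue viability fluorescence both relative to DMSO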
Hits are given with their value; . = inactive; ? = inconclusive; / = no result shown. Sampled rows, rich in hits. Any-hit rate of the full collection: about 1.8%.

SMILES | LGR2 inh | CFTR F508del cor | PAX8 inh HTS | EWS-Fli inh
COc1ccc(COc2cc(-c3cccc(OC)c3)nc3ccc(NC(=O)c4ccc(Cl)cc4)cc23)cc1 | . | . | . | 56.9
CC(=O)N(C)C[C@@H]1Oc2cc(C#Cc3ccccc3F)ccc2S(=O)(=O)N([C@H](C)CO)C[C@H]1C | . | . | / | .
Cc1ccc(OCC(=O)c2cc(C)n(Cc3cccs3)c2C)c([N+](=O)[O-])n1 | . | . | . | 53.3
CN(C)S(=O)(=O)c1ccc2nc(NC(=O)c3cccnc3)sc2c1 | / | / | . | /
C[C@H](CO)N1C[C@H](C)[C@@H](CN(C)Cc2ccc(C(F)(F)F)cc2)Oc2ccc(NS(=O)(=O)c3ccc(F)cc3)cc2C1=O | . | . | . | .
COc1ccc(-c2ccc3c(c2)[C@H]2[C@H](CCN2C(=O)Cc2cccnc2)[C@H](CO)N3C)cc1 | / | . | 86 | .
C[C@@H]1CCCCO[C@@H](CN(C)Cc2ccc(Cl)c(Cl)c2)[C@H](C)CN([C@@H](C)CO)C(=O)c2cc(NS(=O)(=O)c3ccccc3)ccc2O1 | . | . | 95 | .
C[C@@H]1CCCCO[C@H](CN(C)Cc2ccc(C(F)(F)F)cc2)[C@H](C)CN([C@@H](C)CO)C(=O)c2cc(NS(=O)(=O)c3ccc(Cl)cc3)ccc2O1 | . | . | 105 | .
CCOc1ccc(Nc2cc(C)nc(-n3nc(C)cc3C)n2)cc1 | / | / | 68 | /
CC[N+]1(C)CCC(O)(c2ccc(OC)cc2)C(C(=O)c2ccc(OC)cc2)C1 (configuration not stated) | . | . | 76 | .
O=C(c1cccc(F)c1)N1CC[C@H]2[C@H](CO)Nc3ccc(-c4ccccc4F)cc3[C@H]21 | . | . | . | .
CCSc1ccc(-c2cc(NC=O)c3ncc(-c4cccc(C(=O)NCCN(C)C)c4)n3c2)cc1 | . | . | 99 | ?
CCn1c(=N)n(CC(=O)c2ccc(Br)s2)c2ccccc21 | . | . | . | .
CCc1ccc(/C=C/c2c[nH]c3ccccc23)[n+](CC)c1 | . | / | 67 | .
CCC(=O)N(C)C[C@@H]1Oc2cc(-c3cccc(C#N)c3)ccc2S(=O)(=O)N([C@@H](C)CO)C[C@H]1C | . | . | / | .
CCOC(=O)C1=CCN(S(=O)(=O)c2cccc(Cl)c2)C1c1ccc(Cl)cc1 (configuration not stated) | . | . | . | .
C/C(=C\c1ccccc1F)C(=O)c1c(C)cc(C)[nH]c1=O | . | . | . | .
Cc1ccc(NS(=O)(=O)c2ccc(C(=O)NNC(=O)c3ccccc3O)cc2)cc1 | . | . | . | .
CN1CCN(S(=O)(=O)c2ccc(Sc3nnnn3-c3ccccc3)c([N+](=O)[O-])c2)CC1 | / | / | . | .
N#C/C(=C\c1ccc(OC(F)F)cc1)C(=O)N1CCCCC1 | . | . | . | .
O=C1ON(Cc2ccccc2)C(c2ccccc2)N1c1ccccc1 (configuration not stated) | . | . | . | .
O=C(c1cccc(S(=O)(=O)N2CCOCC2)c1)N1CCCC(C(F)(F)F)C1 (configuration not stated) | . | 10.1 | . | .
CCC(=O)n1nc(-c2ccc(OC)cc2)nc1NCc1cccs1 | . | . | . | .
CC(C)c1onc(C(=O)N2CCN(c3ccccc3)CC2)c1[N+](=O)[O-] | . | . | . | .
Cc1ccc(/C=C/C(=O)NC2=NCCS2)cc1 | 72 | . | . | .
SMILES | LGR2 inh | CFTR F508del cor | PAX8 inh HTS | EWS-Fli inh
Cc1ccc(S(=O)(=O)N2C[C@H]3n4c(=O)ccc(=O)n4C[C@H](OC(=O)NCc4ccccc4)[C@@]3(O)C2)cc1 | . | . | . | .
O=C(Nc1ccccc1)N1CCCCN2[C@@H](CO)[C@@H](c3ccc(-c4ccccc4)cc3)[C@@H]2C1 | . | . | . | 64.9
N#Cc1ccccc1NC1=CC(=O)CCC1 | . | / | / | /
Cc1ccc(-n2nnnc2SCC(=O)NC(C(=O)O)(c2ccccc2)c2ccccc2)cc1C | . | 13 | . | .
O=C(NCC1CCCO1)C(=O)NCC(c1ccco1)N1CCN(c2ccccc2)CC1 (configuration not stated) | . | . | 151 | .
CC(C)c1onc(C(=O)N2CCN(C(c3ccccc3)c3ccccc3)CC2)c1[N+](=O)[O-] | . | . | 83.8 | 64.3
Cc1noc(C)c1S(=O)(=O)Nc1ccc2c(c1)C(=O)N([C@H](C)CO)C[C@@H](C)[C@@H](CN(C)S(=O)(=O)c1ccc(Cl)cc1)OCCCC[C@H](C)O2 | . | . | 69.6 | .
CN(Cc1ccco1)c1ncnc2ccc(-c3ccc4c(c3)OCO4)cc12 | / | . | . | .
CCOc1ccc(-n2c(-c3ccc(Cl)cc3)c[n+]3c2SCC3)cc1 | . | . | 86 | .
O=C(Nc1nc2c(s1)COc1ccccc1-2)c1cccs1 | . | . | . | .
N#CCCN(C(=O)COC(=O)C12CC3CC(CC(O)(C3)C1)C2)c1ccc(F)cc1 | / | . | . | .
O=S(=O)(CC(CN1CCCCC1)N1CCCCC1)c1ccccc1 (configuration not stated) | . | . | 64 | .
C[C@H](CO)N1C[C@H](C)[C@H](CN(C)Cc2ccc(C(=O)Nc3ccccc3N)cc2)Oc2c(NC(=O)C3CC3)cccc2C1=O | . | . | / | .
C[C@H](CO)N1C[C@H](C)[C@H](CN(C)Cc2ccc(-c3ccccc3)cc2)Oc2ccc(NC(=O)Cc3ccccc3)cc2CC1=O | . | . | 66 | .
C=CCNc1nc(NCCOC)c2sc(-c3ccccc3)cc2n1 | . | . | . | .
CCCN(CC(=O)Nc1ccccc1C)C(=O)COc1c(C)cccc1C | . | . | . | .
COc1ccc(NC(=O)CSc2ccc(-c3ccccn3)nn2)cc1OC | . | . | . | .
C/C(=N\NC(=O)c1ccc(Cl)c(Cl)c1)c1ccccn1 | . | . | 63 | .
O=C(N/N=C/c1cc([N+](=O)[O-])ccc1Cl)c1cnccn1 | . | . | . | 57
Cc1cccc(NC(=S)N/N=C/c2cccc(O)c2)c1C | . | 11 | . | 64

High-throughput results from PubChem.
